# Data taken from ChEMBL document CHEMBL3988442, “University of Dundee, Small-Polar-MMV Screening Library” (2021).
# The campaign covered roughly 48,000 compounds. About 13,000 (27%) showed an effect of 50% or more. The list shows a part of the results.
# Test system: Wolbachia pipientis
# Experiment: Anti-Wolbachia Cell-Based Screen
# Assay type: functional
# Set-up: scale not given: in the data most compounds retested in dose-response had high values
# Conditions: 5 µM
row,SMILES,Percent Effect
1,NS(=O)(=O)c1cnc(NCC2(c3ccccc3)CCC2)s1,-8.019%
2,CC(C)N1CCc2[nH]nc(C(=O)N3CCCC3C)c2C1 (centres undefined),-13.09%
3,CCCn1cc(NC(=O)c2cccc(CN3CC[C@H](O)C3)c2)nn1,12.98%
4,CC(=O)c1cccc(NC(=O)CN2CCCC(C3OCCO3)C2)c1 (centres undefined),1.142%
5,CO[C@@H]1CCN(c2nnc(C)s2)C[C@@H]1Cc1ccccc1.O=C(O)C(F)(F)F,97%
6,CC1(C)CC(N(Cc2ccccc2)Cc2cccnc2)CC(C)(C)N1.O=C(O)CC(O)(CC(=O)O)C(=O)O,31.11%
7,COC(=O)CC1C(=O)NCCN1c1nc2c(s1)c(C)nn2C (centres undefined),-2.847%
8,CCNC(=O)NC(=O)CNC(C)(C)c1ccc2c(c1)OCO2,117.5%
9,c1cc(-c2nc3c(c(NCCn4ccnn4)n2)CCNCC3)ccn1,-0.7039%
10,CC(C)c1nnc(CN2CCCC(c3cc(C(N)=O)[nH]n3)C2)o1 (centres undefined),107%
11,CCCc1nnc(NCc2ccc(OC)c(C#N)c2)o1,-5.74%
12,Cc1n[nH]c(C2CN(C(=O)c3cc(C)sc3C)CCO2)n1 (centres undefined),-9.628%
13,c1ccc(CNCC2Cn3nncc3CO2)nc1 (centres undefined),-9.384%
14,CCOCCn1c(=O)[nH]c2cc(C(=O)N(C)Cc3cc(C)[nH]n3)ccc21,4.063%
15,O=C(O)C(F)(F)F.c1cc(CN2Cc3nnn(CC4CC4)c3C(COCC3CC3)C2)co1 (centres undefined),1.787%
16,Cn1cccc(NC(=O)NCc2cccc(CO)c2)c1=O,-1.059%
17,CC(=O)NCCNC(=O)c1cnc(-c2ccccc2)nc1,-5.417%
18,Cc1ccc(NC2CCN(C(=O)CN(C)C3CC3)CC2)nn1,-0.8726%
19,CCc1cccc(OC2CN(C(=O)[C@@H](N)CCSC)C2)c1,3.54%
20,O=C(C1CCOC1)N1CCC(Cn2cc(-c3ccsc3)nn2)CC1 (centres undefined),-11.04%
21,COc1ccc(CNCc2ccnc(N3CCCCC3)c2)cc1OC,4.647%
22,O=C(c1cccnc1O)N1CCOC(c2ccc(Cl)cc2)C1 (centres undefined),-6.348%

row,SMILES,Percent Effect
1,Cc1ccc(N2Cc3cnn(Cc4ccc(F)cc4)c3C2)nn1,30.55%
2,COc1ccccc1C(O)CNCc1c(C(C)C)nn(C)c1N(C)C (centres undefined),2.712%
3,CCS(=O)(=O)N1CCC(OC)c2ccccc2N(CC(=O)NC)C(=O)C1 (centres undefined),115.1%
4,CN(C)c1nccc(C2CN(c3ccccc3)CCO2)n1 (centres undefined),99.49%
5,Cc1noc(C)c1CC(=O)OCC(=O)N1CCc2sccc2C1,3.916%
6,CNC(=O)C1CN(C(=O)c2ccccc2)Cc2cn(C)nc21 (centres undefined),107.7%
7,O=C(O)C(F)(F)F.O=S(=O)(C1CC1)N1CCn2cc(CNc3ccccn3)nc2C1,-1.604%
8,Cc1ccc(F)c(S(=O)(=O)N2CCCC2c2ccncc2)c1 (centres undefined),113.4%
9,CC(C)C(NC(=O)N1CCN(c2ccc(Cl)cc2)CC1)C(=O)NC1CC1 (centres undefined),0.3878%
10,Cc1cc(=O)c2ccccc2n1CC1CCNC1 (centres undefined),4.531%
11,CC(C(=O)NCc1ccc(N2CCCCCC2)nc1)n1cncn1 (centres undefined),118.8%
12,CC(C)c1cc(CNC(=O)Nc2cc(F)cc(N3CCCC3)c2)on1,-22.89%
13,O=C(Nc1ccc(F)cc1)N1C[C@H]2CC[C@@H]1CN(Cc1cccnc1)C2,-11.36%
14,O=C(Nc1c(N2CCCC2)cccc1N1CCCC1)c1ccccn1,-1.766%
15,Cc1ncc(C)c(N2CCC(Cc3ccc(Cl)cc3)(C(=O)O)CC2)n1,-13.5%
16,O=C1N(Cc2cccnc2)C[C@H]2CN(S(=O)(=O)c3ccccc3)CCN12,-1.281%
17,Cc1c[nH]nc1C1CCN(C(=O)C2CCOCC2)C1 (centres undefined),146.2%
18,Cl.Cn1cncc1CN1CCc2nc3sccc3c(=O)n2CC1,103.5%
19,CCS(=O)(=O)c1ccccc1C(=O)NCc1ccnc(N(C)C)c1,-0.6479%
20,Cc1cc(C)n(CC2CCCN2CC(=O)Nc2nnc(C)s2)n1 (centres undefined),-4.484%
21,CS(=O)(=O)N[C@H]1CN(CCOCc2ccccc2)C[C@@H]1C1CC1,-6.261%
22,COc1cccc(-c2n[nH]cc2-c2nc(CC3CCN(C)CC3)no2)c1,-18.5%

row,SMILES,Percent Effect
1,Cc1ccc(C(=O)N(C)CC(=O)Nc2cccc(C)n2)cn1,-9.643%
2,O=C(Nc1cnccn1)[C@H]1CO[C@H]2CCN(c3ncc(F)cn3)C[C@H]2C1.O=C(O)C(F)(F)F,104.1%
3,Cc1nn(C)c(N(C)C)c1CNCC(O)COc1ccccc1.Cl (centres undefined),-3.331%
4,COCC1c2nnn(C)c2CCN1C(=O)Cc1ccc2c(c1)OCO2 (centres undefined),20.75%
5,CCN(Cc1nccs1)Cc1cc(Cl)ccc1OC,-0.3926%
6,O=C(NCC1SCCc2ccccc21)c1cscn1 (centres undefined),1.343%
7,CC(C)(C)OCC1CN(CC2CC2)S(=O)(=O)c2cnccc2O1 (centres undefined),96.42%
8,CCOCc1ccc(NC(=O)NC2CCCn3nc(CC)nc32)cc1 (centres undefined),-7.286%
9,Cc1nnsc1C(=O)N1CCC2(CC1)c1nc[nH]c1CCN2CC(C)C,-5.32%
10,Cn1cnc2c1CCN(Cc1csc(C3CCCC3)n1)C2,102.6%
11,Cc1cnn(CC2CCCN2C(=O)c2cccc(S(C)(=O)=O)c2)c1 (centres undefined),115.2%
12,CC(NC(=O)c1ccc2c(c1)COC2)c1cccc(N2CCOC2=O)c1 (centres undefined),-4.788%
13,O=C1CCCN1Cc1nnn2c1CN(c1ncccn1)CCC2,-7.828%
14,O=C(C1CC1)N1CCC(Nc2nc(O)cc(-c3ccsc3)n2)CC1,99.22%
15,CC(SCCS(C)(=O)=O)c1nc(Cc2ccc(F)cc2)no1 (centres undefined),-13.13%
16,CCN1CCC2(CC1)CC(NC(=O)N(C)C)c1cc(C)ccc12.O=C(O)C(F)(F)F (centres undefined),-13.82%
17,O=C(c1ccc(=O)[nH]c1)N1CCCC2(C=Cc3ccccc3O2)CC1 (centres undefined),-7.084%
18,COc1cccc(Nc2nc(-c3ccncc3)nc3c2CNCC3)c1.Cl,140.9%
19,CC(C(=O)N(Cc1ccccc1)CC(F)(F)F)S(C)(=O)=O (centres undefined),3.578%
20,COCCCN1CCCC2(CCN(S(=O)(=O)c3cccnc3)C2)C1=O (centres undefined),-3.769%
